± gives the standard deviation. In all, about 3,000 sequences were measured (“pre-steady-state target cleavage rate”: median about 0.0079, highest 2% from about 0.2 on). The sample as a whole holds a higher share of the highest values than the screen did. Where only a bound is given, the exact number is not on record here.

This assay relates to MILI (PIWIL2) piRISC loaded with piRNA #2 (26 nt). Put plainly: pre-steady-state target cleavage rate (min^-1); MIWI and MILI are mouse PIWI proteins and EfPiwi is from a freshwater sponge; tags in brackets are library labels; higher = faster piRNA-guided slicing of the target. The following applies: guide: piRNA #2 5'p-UUAGGUAACCCAGUAGAUCCAGAGGA; auxiliary factor: 500 nM mouse GTSF1. On the procedure:
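Cleave-'n-Seq: a library of target RNAs (target site embedded in constant flanks, ACAGCATTCCGCGTTAGTGATATCCG... 5' flank; DNA-blocked outside the site) at 0.1 nM was incubated with 1 nM active mouse MILI or MIWI piRISC (synthetic 5'-monophosphorylated piRNA guide) with or without 500 nM mouse GTSF1 at 33 °C for 1 min to 16 h. Uncleaved targets were sequenced and normalised to non-target controls, and the pooled three trials were fitted to a burst-and-steady-state model to give the pre-steady-state cleavage rate (min^-1; k3 is constrained to at most 1e-4). Sequence is the target site only; target names encode pairing extent (gX:gY) and contiguous / 1-mismatch / 2-mismatch / bulge geometry. Fits with R² ≤ 0 are excluded.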
For the sequence CUUAAGGACUCGAUCUACUGGGUUACCUAA, the “pre-steady-state target cleavage rate” value is 0.0128 ± 0.0065.

With CUUAAGGUCUGGACUCUACUGGGUUACCUAA, the “pre-steady-state target cleavage rate” value was found to be 0.0367 ± 0.014.

Regarding CUUAUCCUCUGGAUCUACUGGGUUUACCUAA, the “pre-steady-state target cleavage rate” value was 0.107 ± 0.023.

In the case of CUUAACCUCUGGUCUACUGGGUUACCUAA, the “pre-steady-state target cleavage rate” value turned out to be 0.333 ± 0.11.

Regarding CUUAUCCUCUGGAACUACUGGGUUACGUAA, the “pre-steady-state target cleavage rate” value amounted to 0.197 ± 0.068.

For CUUAUCCUCUGCAUCUACUGGGUUACCAAA, the “pre-steady-state target cleavage rate” value was found to be 0.408 ± 0.12.

Take CUUAUCCUCUGGAUCUGCUGGGUUACCUAA: the “pre-steady-state target cleavage rate” value came to 0.0654 ± 0.015.

With CUUAAGGAAUGGAUCUACUGGGUUACCUAA, the “pre-steady-state target cleavage rate” value was found to be 0.0666 ± 0.015.

As for CUUAUCCUCUGGAUCUACUGGGUUACCUCA, the “pre-steady-state target cleavage rate” value was 0.0902 ± 0.018.

For CUUAACCUCUGGAUCUACUGGGUUAGCUAA, the “pre-steady-state target cleavage rate” value turned out to be 0.112 ± 0.022.

As for CUUAACCUCUGGAACUACUGGGUUACGUAA, the “pre-steady-state target cleavage rate” value stood at 0.118 ± 0.051.

In the case of CUUAUCCUCUGGUUCUACUGGGUUAGCUAA, the “pre-steady-state target cleavage rate” value stood at 0.235 ± 0.069.

Consider CUUAACCUCUGGAACUACUGGGUAACCUAA, for which the “pre-steady-state target cleavage rate” value was determined as 0.06 ± 0.024.

Take CUUAUCCUCUGGUUCUACUGGGUAACCUAA: the “pre-steady-state target cleavage rate” value amounted to 0.268 ± 0.097.

CUUAACCUCUGGUUCUACUGGGUUACCUUA: the “pre-steady-state target cleavage rate” value stood at 0.3 ± 0.087.

In the case of CUUAACCUCUGGAGUCUACUGGGUUACCUAA, the “pre-steady-state target cleavage rate” value came to 0.135 ± 0.031.

In the case of CUUAAGGUCUGGAUCUACUGGGUUACCUUAA, the “pre-steady-state target cleavage rate” value worked out at 0.0607 ± 0.015.

Regarding CUUAAGCUCUGGAUCUUGUGGGUUACCUAA, the “pre-steady-state target cleavage rate” value was 0.00903 ± 0.0046.

CUUAUCCUCUGGAUCUUCUGGGUUUCCUAA: the “pre-steady-state target cleavage rate” value was found to be 0.258 ± 0.088.

As for CUUAUCCUCUGGAUCAACUGGGUUACCUAA, the “pre-steady-state target cleavage rate” value came to 0.0659 ± 0.012.

For “CUUAAGGAGAGGAUCUACUGGGUUACCUAA [g2:g20:cont:t1A]”, the “pre-steady-state target cleavage rate” value was 0.0156 ± 0.0072.

CUUAUCCUCUGGAUCUACUGGGUUACCUCAA: the “pre-steady-state target cleavage rate” value came to 0.0973 ± 0.019.

As for CUUAUCCUCUGGAUCUACUGGGUUAGCUAA, the “pre-steady-state target cleavage rate” value was 0.129 ± 0.025.

Consider CUUAAGCUCUGCAUCUACUGGGUUACCUAA, for which the “pre-steady-state target cleavage rate” value came out at 0.0767 ± 0.016.

For the sequence CUUAACCUCUGGAUCUACUGGGUUUCCUAA, the “pre-steady-state target cleavage rate” value is 0.224 ± 0.062.

Take CUUAACCUCUGGAUCUACUGGGUUACCAUAA: the “pre-steady-state target cleavage rate” value came out at 0.13 ± 0.03.

For the sequence CUUAUCCUCUGGAUCUACUGGGUUACCAAA, the “pre-steady-state target cleavage rate” value was determined as 0.13 ± 0.023.

As to CUUAUCCUCUGGAUCUACUGGGUUACCCUAA, the “pre-steady-state target cleavage rate” value amounted to 0.132 ± 0.049.

In the case of CUUAAGGUCUGGGUCUACUGGGUUACCUAA, the “pre-steady-state target cleavage rate” value turned out to be 0.0913 ± 0.015.

As for CUUAUCCUCUGGAACUACUGGGUUACCUAA, the “pre-steady-state target cleavage rate” value was found to be 0.188 ± 0.042.

As for CUUAAGCUCUGGAUCAACUGGGUUACCUUA, the “pre-steady-state target cleavage rate” value amounted to 0.0336 ± 0.011.

Regarding CUUAAGGUCUGGCAUCUACUGGGUUACCUAA, the “pre-steady-state target cleavage rate” value came to 0.211 ± 0.069.

Consider CUUAUCCUCUGGAACUACUGGGUUAGCUAA, for which the “pre-steady-state target cleavage rate” value stood at 0.0654 ± 0.021.

Take CUUAAGGAGACCUAGUACGGGUUACCUAA: the “pre-steady-state target cleavage rate” value is less than 0.0001.

On to CUUAAGCUCUGGAUGUACUGGGUUUCCUAA, for which the “pre-steady-state target cleavage rate” value stood at 0.0435 ± 0.021.

With CUUAAGGAGACCUACUACUGUGGUUACCUAA, the “pre-steady-state target cleavage rate” value was less than 0.0001.

Turning to CUUAUCCUCUGGUUCUACUGGGAUACCUAA, the “pre-steady-state target cleavage rate” value was 0.188 ± 0.078.

Regarding CUUAUCCUCUGAUCUACUGGGUUACCUAA, the “pre-steady-state target cleavage rate” value was 0.123 ± 0.029.

As to CUUAAGGUCUGGAUGUACUGGGAUACCUAA, the “pre-steady-state target cleavage rate” value turned out to be 0.0141 ± 0.01.

As to CUUAUCCUCUGGUAGUACUGGGUUACCUAA, the “pre-steady-state target cleavage rate” value is 0.103 ± 0.035.

Take CUUAUCCUCUGGAUCUACUGGGUUACGCUAA: the “pre-steady-state target cleavage rate” value is 0.174 ± 0.026.

For the sequence CUUAACAUCUGGAUCUACUGGGUUACCUAA, the “pre-steady-state target cleavage rate” value came out at 0.114 ± 0.019.

With CUUAAGGAGAGGAAUCUACUGGGUUACCUAA, the “pre-steady-state target cleavage rate” value turned out to be 0.00399 ± 0.0036.

On to CUUAAGCUCUCGAUCUACUGGGUUACCUAA, for which the “pre-steady-state target cleavage rate” value is 0.113 ± 0.019.

Take “CUUAACCUCUGGAUCUACUGGGUUACCUAA [g2:g25:cont:t1A]”: the “pre-steady-state target cleavage rate” value came out at 0.101 ± 0.02.

For the sequence CUUAUCCUCUGGUACUACUGGGUUACCUAA, the “pre-steady-state target cleavage rate” value worked out at 0.754 ± 0.23.

On to CUUAAGCUCUGGAUCUACUGGGUUUCCUAA, for which the “pre-steady-state target cleavage rate” value was 0.107 ± 0.025.

CUUAAGCUCUCGGAUCUACUGGGUUACCUAA: the “pre-steady-state target cleavage rate” value worked out at 0.064 ± 0.015.

In the case of CUUAACCUCUGGAUCUACUGGGUUAACCUAA, the “pre-steady-state target cleavage rate” value worked out at 0.115 ± 0.024.

On to CUUAUCCUCUGGAUCUAGUGGGUUUCCUAA, for which the “pre-steady-state target cleavage rate” value stood at 0.055 ± 0.016.

With CUUAAGCUCUGGAUCUUCUGGGUUUCCUAA, the “pre-steady-state target cleavage rate” value was found to be 0.0561 ± 0.017.

Turning to CUUAAGCUCAGGAUCUACUGGGUAACCUAA, the “pre-steady-state target cleavage rate” value came to 0.0259 ± 0.0088.

In the case of CUUAACCUCUGCAUCUACUGGGUUACCAAA, the “pre-steady-state target cleavage rate” value came out at 0.173 ± 0.055.

CUUAACCUCUGCAUCUACUGGGUUACCUAA: the “pre-steady-state target cleavage rate” value was found to be 0.185 ± 0.036.

As for CUUAACCUCUGGCAUCUACUGGGUUACCUAA, the “pre-steady-state target cleavage rate” value worked out at 2.04 ± 1.1.

Regarding CUUAUCCUCUGGAUCACUGGGUUACCUAA, the “pre-steady-state target cleavage rate” value was 0.0129 ± 0.0061.

As for CUUAUGCUCUGGAUCUACUGGGUAACCUAA, the “pre-steady-state target cleavage rate” value was 0.0539 ± 0.012.

As to CUUAAGCACUGGAUCUACUGGGUUACCUAA, the “pre-steady-state target cleavage rate” value was 0.113 ± 0.02.

The values above are taken from the supplement of paper PMC10338343.
